A selection: hits, their analogues and other compounds. The true share with any hit is near 1.5%.
PI5P4K alpha inh = PI5P4K alpha (human) kinase inhibition. P48426. PI5P4Kalpha enzyme, ADP-Glo luminescence, 60 min; active compounds read low. max response, %. 1.2% of 330,000 active; active means max response of -50% or lower; inconclusive means between -30% and -50%; inactive means -30% or higher; further: value at the top dose of about 77 µM
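Single end-point luminescence (ADP-Glo) quantified ADP from PI5P4Kalpha turnover; ATP 5 microM final, 1 h at RT, 0.1% CHAPS and 0.28 mM EGTA in HEPES pH 7.4.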
RECQ1 inh-1 = inhibitors of human RECQ1 DNA helicase; Potency, µM (top dose mostly 57.3 µM), for the others: at the top dose activity, negative = inhibition, hits mostly inhibitors; P46063; RECQ1 DNA unwinding, red fluorescence kinetic read; 0.54% of 240,000 active;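 further: potency means the concentration at half of the fitted maximal effect; plate controls were vehicle for no effect and no enzyme for full effect; nearly all actives have a fitted effect of over 30% in size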
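50 nM RECQ1T1 preincubated 15 min with compound in Tris pH 8.0 buffer with MgCl2, DTT, Tween-20 and 2.5 ug/ml poly(dI-dC); started with 200 nM TAMRA/BHQ-2 forked duplex and 2 mM ATP. Unwinding read as fluorescence (525/598 nm), two reads 2 h apart.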
GCN5L2 inh = inhibitors of human GCN5L2 histone acetyltransferase | Q92830 | GCN5L2 HAT assay, ThioGlo1 CoA-SH fluorescence | Potency, µM (titrated, usually from 58.9 µM), for inactives: at the highest dose activity change, negative = inhibition, actives largely listed as inhibitors | 0.21% of 390,000 active | AID 504327; further: potency means the concentration at half of the fitted maximal effect
Target sequence (Q92830 whole entry, looked up): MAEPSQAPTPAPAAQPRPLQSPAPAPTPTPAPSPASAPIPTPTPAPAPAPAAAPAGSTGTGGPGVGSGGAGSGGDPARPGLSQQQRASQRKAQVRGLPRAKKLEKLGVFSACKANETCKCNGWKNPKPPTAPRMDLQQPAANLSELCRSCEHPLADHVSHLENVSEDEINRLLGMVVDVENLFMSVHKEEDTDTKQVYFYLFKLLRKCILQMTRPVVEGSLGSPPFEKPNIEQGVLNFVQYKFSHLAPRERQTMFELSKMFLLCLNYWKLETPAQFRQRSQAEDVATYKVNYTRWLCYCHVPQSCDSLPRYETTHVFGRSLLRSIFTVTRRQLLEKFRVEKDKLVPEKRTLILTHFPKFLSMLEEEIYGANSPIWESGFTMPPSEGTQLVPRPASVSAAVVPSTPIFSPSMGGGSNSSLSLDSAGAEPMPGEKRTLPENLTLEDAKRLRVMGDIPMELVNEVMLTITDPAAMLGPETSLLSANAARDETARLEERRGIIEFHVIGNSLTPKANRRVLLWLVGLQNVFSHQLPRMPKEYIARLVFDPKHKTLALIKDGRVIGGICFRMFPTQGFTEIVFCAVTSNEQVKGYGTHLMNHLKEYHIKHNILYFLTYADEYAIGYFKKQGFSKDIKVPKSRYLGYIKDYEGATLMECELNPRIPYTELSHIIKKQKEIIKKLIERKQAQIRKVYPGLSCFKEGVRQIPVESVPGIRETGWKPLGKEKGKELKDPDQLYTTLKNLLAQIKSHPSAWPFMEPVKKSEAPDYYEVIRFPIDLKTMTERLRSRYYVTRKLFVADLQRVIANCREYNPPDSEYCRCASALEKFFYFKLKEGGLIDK
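GCN5L2 (20nM final) in 50mM HEPES, 0.1mM EDTA pH 7.5, 0.01% Tween-20 was preincubated 15 min at room temperature with compound, then given ThioGlo1 (50uM), H3(1-25) peptide (75uM) and acetyl-CoA (70uM); CoA-thiol fluorescence (Ex340/Em540) was read at 0 and 20 min.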
APE1 inh-1 = inhibitors of human APE1 endonuclease. P27695. recombinant APE1, TAMRA/BHQ-2 abasic DNA cleavage fluorescence. Potency, µM (doses to about 65.8 µM), for inactives: top-dose activity change, negative = inhibition, hits mostly inhibitors. 0.35% of 350,000 active. AID 2517;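 further: potency means the concentration at half of the fitted maximal effect; plate controls were vehicle for no effect and reference inhibitor for full effect; nearly all actives have a fitted effect of over 55% in size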
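Activity was derived from the fluorescence gain between first and third kinetic reads (60 s intervals, ex 525/em 598 nm) after 50 nM THF-abasic TAMRA/BHQ-2 duplex was added to 0.75 nM APE1 preincubated 15 min with compound.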
FEN1 inh = human FEN1 inhibition; Potency, µM (titrated, usually from 114 µM), inactives show at the top dose activity change, negative = inhibition, hits mostly inhibitors; P39748; Recombinant FEN1 flap cleavage, fluorescence, 15 min; 0.35% of 390,000 active; further: potency means the concentration at half of the fitted maximal effect; nearly all actives have a fitted effect of over 65% in size
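FEN1 at 10 nM preincubated with compounds 15 min at room temperature, then flap DNA substrate added at 50 nM final. Signal read at 0 and 15 min; concentration-response fitted with four-parameter Hill equation.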
BLM helicase inh = Bloom syndrome helicase (human) inhibition | P54132 | recombinant BLM DNA unwinding, fluorescence dequenching | Potency, µM (titrated, usually from 56.1 µM), for inactives: at the top dose activity change, negative = inhibition, hits mostly inhibitors | 0.2% of 350,000 active;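 further: potency means the concentration at half of the fitted maximal effect; plate controls were vehicle for no effect and no enzyme for full effect; nearly all actives have a fitted effect of over 35% in size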
DNA dye displace = counter-screen for APE1 inhibitors: DNA dye displacement; shares compounds with APE1 inh-1; DNA fluorescent dye displacement counterscreen, fluorescence; Potency, µM (top dose mostly 28.5 µM), for inactives: at the highest dose activity change, negative = inhibition, usual class: inhibitors; 7% of 480 active;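 further: loss of thiazole orange fluorescence as the dye is displaced from duplex DNA; potency means the concentration at half of the fitted maximal effect; 0% = ThO with dsDNA and no compound and -100% = ThO without dsDNA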
Endo IV inh = Endo IV (E. coli) inhibition counter-screen | AID 2565 | 4% of 560 active | Potency, µM (top dose mostly 27.1 µM), for inactives: at the highest dose activity change, negative = inhibition, hits mostly inhibitors | shares compounds with APE1 inh-1 | E. coli Endo IV, fluorogenic AP-site DNA cleavage;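 further: potency means the concentration at half of the fitted maximal effect; plate controls were uninhibited enzyme wells for no effect and no enzyme buffer wells for full effect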
APE1 inh-2 = confirmation of inhibitors of human APE1 endonuclease; 44% of 750 active; shares compounds with APE1 inh-1; Potency, µM (doses to about 57.1 µM), without a hit: at the top dose activity change, negative = inhibition, usual class: inhibitors; purified APE1, fluorogenic abasic-site DNA cleavage; further: potency means the concentration at half of the fitted maximal effect; nearly all actives have a fitted effect of over 30% in size
APE1 FP inh = displaces DNA from human APE1 in FP assay | shares compounds with APE1 inh-1 | APE1 binding to TAMRA-labelled double-stranded DNA, fluorescence polarization displacement | Potency, µM (doses to about 28.5 µM), without a hit: top-dose activity, negative = inhibition, most hits filed as inhibitors | 7% of 480 active; further: potency means the concentration at half of the fitted maximal effect
RECQ1 inh conf = confirmation of human RECQ1 helicase inhibitors. RECQ1 helicase DNA unwinding, fluorescence. AID 2708. shares compounds with RECQ1 inh-1. Potency, µM (top dose mostly 229 µM), for inactives: at the top dose activity change, negative = inhibition, usual class: inhibitors. 28% of 610 active; further: potency means the concentration at half of the fitted maximal effect; nearly all actives have a fitted effect of over 45% in size
RECQ1 ADP FP = displaces ADP in a fluorescence polarization counter-screen for RECQ1 hits. shares compounds with RECQ1 inh-1. ADP fluorescence polarization displacement counterscreen. Potency, µM (titrated, usually from 228 µM), inactives show top-dose activity change, negative = inhibition, usual class: inhibitors. 27% of 530 active; further: potency means the concentration at half of the fitted maximal effect; nearly all actives have a fitted effect of over 45% in size
RECQ1 inh-2 = confirmation of human RECQ1 helicase inhibitors; shares compounds with RECQ1 inh-1; recombinant RECQ1 DNA unwinding, red fluorescence; Potency, µM (top dose mostly 119 µM), without a hit: top-dose activity, negative = inhibition, hits mostly inhibitors; 15% of 1,100 active; AID 504841; further: potency means the concentration at half of the fitted maximal effect; nearly all actives have a fitted effect of over 50% in size
* marks the source's active call; other numbers are inactive results; i = inactive; ? = inconclusive; . = not tested or not shown; [ ] = another dose, or the depositor's remark. Unless noted, the call rests on the fitted dose curve; in most records, active means well fitted curve in the direction sought with a large enough effect; inconclusive means small, poorly fitted or top-dose-only effect, or another doubt; inactive means no such curve, though single readings can be large; an effect the other way counts as inactive or inconclusive. Unless noted, on the % scale 0 is the no-effect control and ±100 the full control effect.

SMILES	PI5P4K alpha inh	RECQ1 inh-1	GCN5L2 inh	APE1 inh-1	FEN1 inh	BLM helicase inh	DNA dye displace	Endo IV inh	APE1 inh-2	APE1 FP inh	RECQ1 inh conf	RECQ1 ADP FP	others
CCN(Cc1ccccc1)c1ccc(/C=C/c2nccc3ccccc23)cc1	.	.	.	.	-3%	.	.	.	.	.	.	.
C=CCn1c(SCC(=O)c2ccc(O)c(O)c2)nnc1-c1cccnc1	-51*	8.9µM*	?	1.6µM*	?	?	-5%	136%	2.5µM*	-23%	.	.	RECQ1 inh-2=3.5µM*
Cc1cc(=O)n2[nH]c(-c3ccsc3-n3c(C)ccc3C)cc2n1	-86*	8.9µM*	-13%	3.5µM*	?	7.9µM*	-10%	10%	?	3%	50µM*	32µM*	RECQ1 inh-2=?
Cn1c(CO)cnc1S(=O)(=O)Cc1ccc(Cl)cc1	0	?	-9%	12%	-20%	0%	.	.	.	.	.	.	RECQ1 inh-2=-10%
Cc1ccccc1NS(=O)(=O)c1cc(C(=O)N2CCc3ccccc3C2)ccc1C	-2	?	-11%	-4%	-13%	-7%	.	.	.	.	.	.	RECQ1 inh-2=-8%
COc1cc(/C=C/[N+](=O)[O-])ccc1OCc1cccc(C(=O)O)c1	-55*	20µM*	-14%	6.3µM*	50µM*	?	20%	4%	?	29%	18%[114 µM]	?
CC1=[N+](C)c2ccc3ccccc3c2C1(C)C	-5	3.5µM*	1%	14µM*	?	-9%	1%	?	?	58%	7.9µM*	2.8µM*	RECQ1 inh-2=22µM*
NC(=O)c1ccc2nc(NC(=O)c3ccc(N)cc3)sc2c1	-25	-22%	-10%	-4%	2%	-9%	.	.	?	.	.	.
COc1ccc(C2=Nn3c(nnc3-c3cc(OC)ccc3OC)SC2)cc1	.	1%	.	9%	.	6%	.	.	.	.	.	.
CC(C)C[C@H](NC(=O)c1nc[nH]c1C(=O)NCCCCCNC(=O)OC(C)(C)C)C(=O)OCc1ccccc1	7	?	-12%	?	-15%	-16%	.	.	.	.	.	.	RECQ1 inh-2=-20%

Screening results: PubChem, National Center for Advancing Translational Sciences (NCATS)
